The subject of the first assay is Plasmodium falciparum NF54-HGL (transmission to Anopheles stephensi). Description: percentage of barcode signal found in uninfected mosquitoes (transmission-blocking activity); higher = stronger blocking of transmission to mosquito, active = 80 or more. The following applies: 10 µM; gametocyte preincubation time 24 h; readout time post-feed 8 days. Here is the method:
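The mixture was fed to Anopheles stephensi in 96-well plates as blood meals tagged with DNA-barcoded Asaia bacteria. Eight days later, mosquitoes were classed infected or uninfected by luminescence (mean + 5 SD of unfed controls). Barcodes were quantified by Luminex MagPlex-TAG in the pooled uninfected and infected Asaia cultures, background-corrected, and the score is % of barcode signal in uninfected mosquitoes = 100*Iu/(Iu+Ii).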
For `CCc1nn(C)c(C(=O)NCc2ccc(Oc3ccc(C)cc3)cc2)c1Cl`, the “percentage of barcode signal found in uninfected mosquitoes” value (shortened to “percentage of barcode signal found”) is 25.8% (inactive).
On to `CC1COC(Cn2cncn2)(c2ccc(Oc3ccc(Cl)cc3)cc2Cl)O1` (centres undefined), for which the “percentage of barcode signal found” value is 19.1% (inactive).
The same measure, in the same setting: the result for `CC(C)(C)C(O)C(Oc1ccc(-c2ccccc2)cc1)n1cncn1` (centres undefined) reads -1.02% (inactive).
In the case of `Nc1c2c(nc3sc4c(c13)CCCC4)CCCC2`, the “percentage of barcode signal found” value was 42% (inactive).
Still for that read-out and setting: the result for `Cc1cc(C2=NOC(c3cc(Cl)c(F)c(Cl)c3)(C(F)(F)F)C2)ccc1C(=O)NCc1ccc2c(c1)C(C)(C)OB2O` (centres undefined) reads 43.3% (inactive); that for `CC1(C)OB(O)c2ccc(C3=NOC(c4cc(Cl)c(F)c(Cl)c4)(C(F)(F)F)C3)cc21` (centres undefined), -4.84% (inactive); that for `CO/C=C(/C(=O)OC)c1ccccc1Oc1cc(Oc2ccccc2C#N)ncn1`, 69.5% (inactive).
Still for that read-out and setting: the result for `Cc1nn(Cc2ccccc2)c(Cl)c1C(=O)NC1CCCCCC1` reads 2.01% (inactive).

The assay is the same for the next values; noted with them: 20 µM; gametocyte preincubation time 24 h; readout time post-feed 8 days.
`O=C1O[C@@H](CO)CN1c1cc(F)c(C2=CCN(Cc3ccccc3)CC2)c(F)c1`: the “percentage of barcode signal found” value is 0.248% (inactive).
Take `O=C1O[C@@H](COc2ccon2)CN1c1cc(F)c(C2=CCN(Cc3ccccc3)CC2)c(F)c1`: the “percentage of barcode signal found” value was 29.7% (inactive).
On the same count and under the same terms, the result for `Cc1nn(C)c(C)c1NS(=O)(=O)c1c(Cl)cc(-c2ccnc(N3CCNCC3)c2)cc1Cl` reads 48.9% (inactive); that for `CO[C@@H]1CN(c2ccc(C#CC3(O)CN4CCC3CC4)c(Cc3ccccc3)n2)C[C@H]1O` (some centres undefined), 43% (inactive).
The same measure, in the same setting: the result for `Cc1cccc(C(=O)Nc2ccnc(N(C)C3CCN(CC(C)C)CC3)c2)c1` reads 46.4% (inactive).
The same measure, in the same setting: the result for `CO/N=C(\C(=O)OC)c1ccccc1CO/N=C(\C)c1cccc(C(F)(F)F)c1` reads 83.6% (active).

The values are drawn from the supplement of paper PMC8726507.
